Bst PK mod: Pyruvate Kinase | Potency, µM | 51,000 compounds, 1.2% hits | AID 361, 2006 | purified pyruvate kinase, luminescence ATP production; ribose 5-phosphate activator present at AC10; in the data active means potency below about 11 µM; inconclusive means mostly about 12 µM to 25 µM;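 the screen sought inhibitors and activators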;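 further: scaled between full activation by ribose 5 phosphate and full inhibition by luteolin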
FLuc inh: qHTS Assay for Inhibitors of Firefly Luciferase | Luciferin 4-monooxygenase (Photinus pyralis), P08659 | purified firefly luciferase, luminescence, 8 min | Potency, µM (highest dose often 57.1 µM), inactives show top-dose activity change, negative = inhibition, usual class: inhibitors | 72,000 compounds, 2.2% hits; active means well fitted inhibition curve with a large enough effect; inconclusive means small, poorly fitted or top-dose-only effect; further: nearly all actives have a fitted effect of over 40% in size
Target sequence (P08659 whole entry, looked up): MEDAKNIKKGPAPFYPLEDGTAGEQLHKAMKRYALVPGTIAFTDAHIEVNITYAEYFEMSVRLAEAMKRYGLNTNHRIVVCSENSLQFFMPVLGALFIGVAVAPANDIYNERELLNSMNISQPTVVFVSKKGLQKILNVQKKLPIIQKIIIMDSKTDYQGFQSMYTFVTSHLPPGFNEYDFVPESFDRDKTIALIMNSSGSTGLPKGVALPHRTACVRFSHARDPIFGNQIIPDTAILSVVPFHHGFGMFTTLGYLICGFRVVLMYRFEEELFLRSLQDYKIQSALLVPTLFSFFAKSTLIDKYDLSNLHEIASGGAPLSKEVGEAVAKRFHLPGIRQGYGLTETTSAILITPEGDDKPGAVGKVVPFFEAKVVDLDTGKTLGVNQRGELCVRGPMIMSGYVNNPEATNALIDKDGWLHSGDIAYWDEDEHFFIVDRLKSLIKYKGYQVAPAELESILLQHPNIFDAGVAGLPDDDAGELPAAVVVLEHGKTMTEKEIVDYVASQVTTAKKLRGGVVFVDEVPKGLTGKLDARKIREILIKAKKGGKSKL
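Compounds were tested as concentration series (qHTS) against purified P. pyralis luciferase with luciferin and 10 uM ATP in 50 mM imidazole pH 7.2, 50 mM KCl, 7 mM MgCl2, 0.01% Tween 20, 0.05% BSA. Luminescence was read after 8 min at ambient temperature.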
Active calls of the source: *; i = inactive; ? = inconclusive; nt = not tested or not shown; ! = repeats disagree; [ ] = remark or other dose. In the library only some 2.5% were active in any assay of this set; here they are far more common. Unless noted, on the % scale 0 is the no-effect control and ±100 the full control effect; potency means the concentration at half of the fitted maximal effect.

SMILES | Bst PK mod | FLuc inh
COCCCNc1ncnc2nc[nH]c12 | nt | 6.31µM*
NC(=O)c1ccccc1-c1nc(-c2ccccc2)no1 | nt | -27.3%
CCOC(=O)c1cccc(NC(=O)C2CCCN2S(=O)(=O)c2cccc3cccnc23)c1 (centres undefined) | nt | -0.2%
O=c1c2ccccc2nc2c3ccccc3c3nncn3n12 | 0.899* | 2.0%
O=C(COC(=O)c1ccccn1)c1ccc(Br)cc1 | nt | 10µM*
CCOC(=O)CSc1nc(N)c(C(=O)Nc2ccc(N(C)C)cc2)s1 | i | 12.6µM*
COc1ccccc1C1N(c2cc(Cl)ccc2OC)C(=O)C2CCCN21 (centres undefined) | nt | 0.3%
O=c1nc2n(c3c1oc1ccccc13)Cc1ccccc1-2 | i | 1.8%
Cc1ccc(O)c(-c2cc3ccccc3[nH]2)c1 | nt | -26.2%
CC(C)c1nc(SCC(=O)N2CCCC2)c2ccccc2n1 | nt | 7.94µM*
CCCn1c(N)c(C(=O)CN2CCN(S(=O)(=O)c3cccs3)CC2)c(=O)[nH]c1=O | >57 | -1.1%
Cc1ccc(C(=O)Nc2ccc3c(c2)OCO3)o1 | nt | 12.6µM*
CCc1nnc(NC(=O)CCC(=O)N2CCN(Cc3ccc(Cl)cc3)CC2)s1 | >57 | 3.1%
NC(=O)c1ccccc1N/C=C/C(=O)c1ccccc1 | 2.47* | 3.16µM*
CCN(c1ccccc1)S(=O)(=O)c1ccc2[nH]cc(C(=O)N3CCOCC3)c(=O)c2c1 | >57 | 0.0%
O=C(Nc1cccc(Cl)c1)c1ccc2c(=O)n3c(nc2c1)CCCCC3 | ? | 12.6µM*
Oc1c(C=Nc2cccnc2)sc2ccccc12 | 11.4* | 12.6µM*
Cc1cc(NC(=O)Nc2ccc3c(ccn3C)c2)sn1 | nt | 31.6µM*!
C=CCn1c(C(C)NC(=O)C(C)(C)C)nc2ccccc21 (centres undefined) | >57 | 1.5%
O=C1N/C(=C\c2ccccc2)c2ccccc21 | 5.57* | -5.3%
O=C(COc1ccc2c(c1)OCO2)NC12CC3CC(CC(C3)C1)C2 | >57 | -2.2%
Cc1ccc(C2/C(=C(/O)c3cnn(-c4ccccc4)c3C)C(=O)C(=O)N2CCN2CCOCC2)o1 (centres undefined) | >25.6 | -5.7%[25.5 µM]
NC(=O)c1ccsc1NC(=O)CSc1ccccc1F | >11.4 | -6.1%
CC(C)(C)c1ccc(C(=O)/C=C2\NC(=O)CS2)cc1 | 3.3* | 2.51µM*
CCCCCOC(=O)c1[nH]c2c(c1C)C(=O)C(C(=O)OC)C(C)C2 (centres undefined) | >57 | ?
SMILES | Bst PK mod | FLuc inh
CCN1CCc2nc(NC(=O)Cc3ccc4c(c3)OCCO4)sc2C1 | >57 | 0.6%
Cc1ccc(Oc2ccc(NC(=O)c3ccco3)cc2)cc1 | nt | -17.9%
c1cncc(-c2nnc(-c3cccs3)o2)c1 | >57 | -1.0%
CN1CCCC(OC(=O)c2cc(Br)ccc2Cl)C1 (centres undefined) | >57 | 2.9%
CC(C)Oc1ccc2c(=O)c(-c3ccccc3)coc2c1 | i | 5.01µM*
c1ccc2sc(N3CCN(Cc4ccc5c(c4)OCO5)CC3)nc2c1 | nt | 0.0%
O=C(Nc1ccc2nsnc2c1)c1cccs1 | >57 | -4.3%
COc1ccc(N2CCN(c3cc(C)c4ccc(O)cc4n3)CC2)cc1 | nt | -4.4%
O=C(O)c1cccc(NS(=O)(=O)c2cccc3cccnc23)c1 | nt | -0.2%
CCOc1ccc(C(=O)Nc2cc(C)on2)cc1OCC | i | 0.5%
CCOc1ccc(C(=O)Nc2cccc(C)n2)cc1 | 9.78* | 12.6µM*
CCc1cccc(CC)c1NC(=O)CN(CC(=O)O)CC(=O)O | nt | 7.0%[25.5 µM]
O=C1c2ccccc2-c2onc3ccc(NCc4ccco4)c1c23 | 5.26* | -23.4%[25.5 µM]
Cc1ccc(-c2cc3nc(C)cc(NCc4ccco4)n3n2)cc1 | 6.48* | 7.94µM*
O=C(Cn1cnc2c(oc3ccccc32)c1=O)N1CCN(c2ccccc2)CC1 | >57 | -0.3%
CC(=O)N1CCc2cc(NS(=O)(=O)c3cccs3)ccc21 | >57 | 4.8%
N#CCSc1nc2cc(C(=O)N3CCC(C(N)=O)CC3)ccc2c2nc3ccccc3n12 | 0.467* | -2.6%
Cc1ccc(C(=O)CC2(O)C(=O)N(CN3CCOCC3)c3ccccc32)cc1 (centres undefined) | >57 | 2.4%
CSc1cc(C)nc(N(C)C(C)=O)n1 | >25.6 | 1.3%[25.5 µM]
CC12C(=O)N(CCC(=O)O)C(=O)C1C1C=CC2C1 (centres undefined) | >57 | 3.6%
CCSC1(SCC)N=C(N)C2(C#N)C(c3ccc(OC)c(OC)c3OC)C12C#N (centres undefined) | >57 | -5.6%
O=C(/C=C/c1ccccc1)c1ccccc1 | i | 10µM*
CCOC(=O)c1c(C)n(C)c2ccc(O)c(S(=O)(=O)c3ccccc3)c12 | 10.3* | -1.7%[25.5 µM]
O=c1c(-c2ccccc2)c(O)nc2ccccn12 | >57 | 1.5%
Cc1cc(Cl)cc(Cl)c1OCC(=O)NCc1ccco1 | nt | 0.6%
SMILES | Bst PK mod | FLuc inh
CCCCOc1ccc(C(=O)Nc2cccc(C)n2)cc1 | i | 12.6µM*
CCCCCN=c1ccn(Cc2ccccc2)c2ccccc12 | nt | 25.1µM*
CCCOc1ccc(-c2nnc(-c3ccncc3)o2)cc1 | 1.57* | -4.3%
CCOC(=O)C1=C(CNCc2ccccc2Cl)NC(=O)NC1c1ccc2c(c1)OCO2 (centres undefined) | >57 | 1.2%
CCc1cc2c(=O)c(-c3ccc4c(c3)OCCO4)coc2cc1OC(=O)c1ccco1 | i | -17.9%
Cc1cccc(-c2cc3nc(C)cc(NCCCN(C)C)n3n2)c1 | nt | -1.1%
COc1ccc(NC(=O)C2CCCCN2S(=O)(=O)c2ccc(F)cc2)c(OC)c1 (centres undefined) | >57 | -2.9%
OCc1nc2ccccc2n1CCCOc1ccc(Br)cc1 | ? | 12.6µM*
Cc1ccc2[nH]c(-c3cccc(N)c3)cc2c1 | ? | 12.6µM*
Cc1nc2cc(NC(=O)N3c4ccccc4CC3C)ccc2n1C (centres undefined) | 9.47* | 5.01µM*
Fc1ccccc1-c1nc(-c2ccccc2)no1 | 5.75* | 6.31µM*
CCc1c(O)nc(SCC(=O)Nc2ccccc2C)[nH]c1=O | >57 | -0.8%
c1coc(-c2nnc3sc(-c4cccs4)nn23)c1 | 8.98* | 0.4%[25.5 µM]
CCOc1ccc2c(c1)sc1nc(C(=O)OC)cc(=O)n12 | nt | 0.7%
Cc1ccc2nsnc2c1S(=O)(=O)N1CCCC1 | ? | 0.0%
O=C(c1cc(-c2ccccc2O)on1)N1CCc2ccccc2C1 | nt | -8.4%
CCOC(=O)CC(=O)Nc1ccccc1C(=O)O | nt | 2.3%
CCCCC(c1nnnn1CCOC)N1CCN(c2cccc(OC)c2)CC1 (centres undefined) | >57 | -1.8%
CCOc1ccc2noc3c2c1C(=O)c1ccccc1-3 | nt | -2.7%
CCCn1nnc(NC(=O)c2ccco2)n1 | >57 | -5.1%
COc1ccccc1-c1nc(C#N)c(N2CCN(Cc3ccccc3)CC2)o1 | >57 | -4.3%
CCc1nnc(NC(=O)CCC(=O)N2CCN(Cc3ccccc3)CC2)s1 | nt | 12.6µM*
O=C1N=C(N2CCOCC2)S/C1=C1\C(=O)N(Cc2ccccc2)c2ccccc21 | nt | -17.8%
COc1cc(N[C@@H](C)CCCN)c2ncccc2c1 | nt | 4.7%[25.5 µM]
Cc1cc(NC(=O)CSc2cn(CCNC(=O)c3ccc(Cl)cc3)c3ccccc23)no1 | nt | -1.9%
SMILES | Bst PK mod | FLuc inh
CC(C)(CS)C(=O)N1CCC[C@H]1C(=O)O | nt | -1.1%[25.5 µM]
COc1ccc2c(c1)C(=NO)c1cc(OC)ccc1-2 | i | -12.9%
CCn1c(SCC(=O)N(Cc2ccccc2)C2CCS(=O)(=O)C2)nc2ccccc2c1=O (centres undefined) | >57 | 1.5%
CCOC(=O)c1c(C)n(C)c2cc(OCCN(CC)CC)ccc12 | >57 | 2.0%
CCOC(=O)CNC(=O)Cn1cnc2ccc(S(=O)(=O)N3CCC(C)CC3)cc2c1=O | >57 | 2.1%
CCn1c(SCC(=O)N2CCN(S(=O)(=O)c3ccccc3)CC2)nnc1-c1cccs1 | >57 | 0.0%
CC#CCCC(=O)N1C=Cc2ccccc2C1C#N (centres undefined) | >57 | -2.4%
O=c1cc(NCC2CCCO2)[nH]c(=O)n1-c1ccc(Cl)cc1 (centres undefined) | >57 | 1.9%

Source: PubChem BioAssay
